In all, about 33,000 sequences were measured (“e-score”: median about -0.053, highest 2% from about 0.38 on). The sample holds the highest values, similar sequences and a random draw of the others, so the mix is not that of the screen.

Experimental findings from paper PMC10668032, “Altered binding affinity of SIX1-Q177R correlates with enhanced WNT5A and WNT pathway effector expression in Wilms tumor” are described below.

The assay has as its target T1, SIX1 homeodomain (reference allele) (human, UniProt Q15475 108-198).
T1 sequence: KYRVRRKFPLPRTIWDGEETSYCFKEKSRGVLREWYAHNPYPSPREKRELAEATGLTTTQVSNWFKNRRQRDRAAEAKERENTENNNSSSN
As to the kind of experiment: universal protein binding microarray; Universal all-10-mer PBM (8x60K, AMADID 030236), 300 nM GST-tagged protein, Alexa Fluor 488 anti-GST; buffer, salt, pH and temperature not stated (as in Berger); high values mean tight binding. The note with it: protein: ivt; tags: N-terminal GST; dsDNA, one strand shown. The method, boiled down: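 Binding was expressed as 8-mer E-scores calculated with the Universal PBM Analysis Suite. The GST-tagged homeodomains, made by in vitro transcription/translation, were applied in duplicate at 300 nM final concentration to universal 'all 10-mer' protein binding microarrays (8×60K format).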
Regarding AGACCCGG, the binding signal was determined as 0.214 ± 0.0594 E-score.

Turning to GCTGATCA, the binding signal was determined as 0.198 ± 0.00374 E-score.

For the sequence ACACCGAC, the binding signal turned out to be 0.256 ± 0.0314 E-score.

Take ATCTAGGG: the binding signal was found to be 0.187 ± 0.0244 E-score.

As to AGACGGAT, the binding signal came to 0.402 ± 0.0158 E-score.

Consider CGAGATCC, for which the binding signal stood at 0.325 ± 0.0133 E-score.

As for ACCCGACA, the binding signal worked out at 0.239 ± 0.0574 E-score.

For ATGGTGTG, the binding signal stood at 0.183 ± 0.0828 E-score.

For AGTACACC, the binding signal was determined as 0.209 ± 0.0287 E-score.

On to GGATTGGA, for which the binding signal was 0.171 ± 0.00314 E-score.

ATATTCCC: the binding signal stood at 0.305 ± 0.0527 E-score.

In the case of ATAGTCTC, the binding signal was found to be 0.151 ± 0.0259 E-score.

Turning to ATCCATAC, the binding signal stood at 0.31 ± 0.0347 E-score.

ACTGATCT: the binding signal was determined as 0.34 ± 0.0165 E-score.

For the sequence GCAGATAC, the binding signal was determined as 0.3749 ± 0.000573 E-score.

Turning to GATACTAC, the binding signal is 0.432 ± 0.0131 E-score.

As for ATCGGCAT, the binding signal came to 0.205 ± 0.0425 E-score.

For the sequence AGTATCTA, the binding signal came to 0.347 ± 0.0371 E-score.

As for CTATGGTA, the binding signal was determined as 0.305 ± 0.0461 E-score.

For ATCGTGTC, the binding signal came out at 0.274 ± 0.0122 E-score.

On to ATCGTCAT, for which the binding signal stood at 0.22 ± 0.00839 E-score.

For ATACCGCG, the binding signal is 0.377 ± 0.0129 E-score.

With AAGGGTAA, the binding signal turned out to be 0.173 ± 0.0225 E-score.

As to ACCCGATC, the binding signal stood at 0.372 ± 0.0497 E-score.

In the case of AGTATATC, the binding signal was 0.383 ± 0.0642 E-score.

Consider GATCTAGC, for which the binding signal was 0.215 ± 0.0211 E-score.

As to CGATCACA, the binding signal is 0.273 ± 0.0408 E-score.

Take GGTATCGA: the binding signal amounted to 0.463 ± 0.00936 E-score.

Turning to ATACCAAG, the binding signal was found to be 0.285 ± 0.0262 E-score.

As for CAATCCCA, the binding signal was found to be 0.177 ± 0.00991 E-score.

Regarding ACGGATGA, the binding signal was determined as 0.211 ± 0.0174 E-score.

For CTACACCA, the binding signal was determined as 0.312 ± 0.0106 E-score.

Consider ATATCCCG, for which the binding signal was 0.42 ± 0.0102 E-score.

Turning to ACACCCAA, the binding signal amounted to 0.331 ± 0.0548 E-score.

Consider AGATCCTC, for which the binding signal was determined as 0.329 ± 0.0109 E-score.

Consider ATCGAGCG, for which the binding signal amounted to 0.156 ± 0.0113 E-score.

Consider ATCGATTC, for which the binding signal is 0.2 ± 0.0315 E-score.

With ATCATACC, the binding signal amounted to 0.351 ± 0.0212 E-score.

As for GAGACACC, the binding signal came to 0.306 ± 0.032 E-score.

Regarding AGATCGAT, the binding signal came out at 0.345 ± 0.0116 E-score.

As for AGACACCC, the binding signal turned out to be 0.335 ± 0.0199 E-score.

With GGATACAC, the binding signal came out at 0.405 ± 0.0186 E-score.

For the sequence GGGTGTTA, the binding signal was 0.282 ± 0.0105 E-score.

ACTATCCT: the binding signal was found to be 0.318 ± 0.0157 E-score.

In the case of CTGGCATA, the binding signal worked out at 0.228 ± 0.0218 E-score.

Take ATGATACA: the binding signal worked out at 0.449 ± 0.0144 E-score.

On to ACACCAAC, for which the binding signal came out at 0.224 ± 0.00659 E-score.

For the sequence GACCGATA, the binding signal turned out to be 0.352 ± 0.0178 E-score.

On to TGAAACCA, for which the binding signal was found to be 0.163 ± 0.0347 E-score.

In the case of CAGGATCG, the binding signal is 0.297 ± 0.0493 E-score.

Take CCAAGATA: the binding signal was 0.229 ± 0.0485 E-score.

As for CCGATGCG, the binding signal came to 0.215 ± 0.071 E-score.

In the case of CACGATCC, the binding signal was 0.342 ± 0.0744 E-score.

Consider AGGATCGG, for which the binding signal was 0.32 ± 0.0208 E-score.

As to ACTATACT, the binding signal was determined as 0.211 ± 0.0749 E-score.

Consider ATCGTATC, for which the binding signal worked out at 0.441 ± 0.0183 E-score.

For AGGGATTA, the binding signal was found to be 0.305 ± 0.032 E-score.

For the sequence AAGATATC, the binding signal stood at 0.445 ± 0.0468 E-score.

Take CTTGACAC: the binding signal is 0.244 ± 0.0534 E-score.

In the case of ATTGATGC, the binding signal worked out at 0.182 ± 0.0328 E-score.

For the sequence ATACTCGG, the binding signal came out at 0.316 ± 0.01 E-score.

In the case of CTATATAC, the binding signal came to 0.275 ± 0.0339 E-score.

With CGATCGAG, the binding signal was 0.21 ± 0.0298 E-score.

With TCGTCTCA, the binding signal was 0.22 ± 0.0818 E-score.

CCTATACG: the binding signal is 0.153 ± 0.0436 E-score.

Turning to GATCGCCA, the binding signal worked out at 0.211 ± 0.0516 E-score.

ATCCCGAG: the binding signal worked out at 0.257 ± 0.025 E-score.

For the sequence GATCTCGA, the binding signal was determined as 0.221 ± 0.00099 E-score.

Take GATACCAC: the binding signal was found to be 0.462 ± 0.0103 E-score.

For the sequence GATAATAC, the binding signal stood at 0.406 ± 0.0398 E-score.

AGATCCTG: the binding signal was determined as 0.252 ± 0.0351 E-score.

With AGTATCTC, the binding signal turned out to be 0.376 ± 0.0377 E-score.

Turning to GGGAGATA, the binding signal was determined as 0.3342 ± 0.000849 E-score.

Regarding CGGTGAGA, the binding signal was 0.253 ± 0.0378 E-score.

For CCCGGATA, the binding signal was determined as 0.424 ± 0.0139 E-score.

Turning to ATAGCTTA, the binding signal was determined as 0.214 ± 0.0605 E-score.

For the sequence ATCTACTC, the binding signal is 0.297 ± 0.0368 E-score.

For the sequence CCATCCGG, the binding signal worked out at 0.235 ± 0.079 E-score.

For GTATCGAC, the binding signal was 0.405 ± 0.0127 E-score.

GACTGATC: the binding signal was found to be 0.272 ± 0.0144 E-score.

Take CGGATGCC: the binding signal worked out at 0.214 ± 0.0396 E-score.

ACAGTGAT: the binding signal came out at 0.199 ± 0.0229 E-score.

Consider TATCCGGA, for which the binding signal stood at 0.3912 ± 0.000898 E-score.

For CGGAGATA, the binding signal came to 0.314 ± 0.0255 E-score.

Turning to CACAATAC, the binding signal was determined as 0.31 ± 0.0105 E-score.

GGATTAAA: the binding signal is 0.231 ± 0.111 E-score.

For AGATACAA, the binding signal turned out to be 0.168 ± 0.0186 E-score.

Take CCGATAAC: the binding signal was determined as 0.239 ± 0.00451 E-score.
